# How the values were obtained:
# Experiment in all cases: PBM binding z-score (relative to random genomic background probes); higher = stronger binding; sequences stand for … in GC…GCGATTGACAGCGTAGAATGAAGG
# [1] = tested on: FXR:RXRa (NR concentration 270 nM, RXRa partner concentration 90 nM)
# How it was run: (§1)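 Custom Agilent 4×180K protein-binding microarrays carried double-stranded probes. Their 34-nt variable regions held direct-repeat seeds, single-nucleotide variants, half-site ablations and random human genomic background sequences. Arrays were incubated 1 h with ligand-free nuclear receptor dimers in PBS pH 7.4, 2% milk, 0.02% Triton X-100, 1 mM DTT, 0.2 mg/mL BSA and 0.4 mg/ml salmon testes DNA. Antibodies against each partner (one per run) detected binding, and scanned fluorescence was regression-normalized. Binding z-scores use random background probes as reference.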
# [2] = tested on: LXRa:RXRa (NR concentration 270 nM, RXRa partner concentration 90 nM)
# How it was run: as §1
# [3] = tested on: LXRa homodimer (NR concentration 270 nM)
# How it was run: as §1
# [4] = tested on: LXRb:RXRa (NR concentration 270 nM, RXRa partner concentration 90 nM)
# How it was run: as §1
# [5] = tested on: LXRb homodimer (NR concentration 270 nM)
# How it was run: as §1
# [6] = tested on: PPARa:RXRa (NR concentration 270 nM, RXRa partner concentration 90 nM)
# How it was run: as §1
# [7] = tested on: PPARg:RXRa (NR concentration 180 nM, RXRa partner concentration 90 nM)
# How it was run: as §1
# [8] = tested on: PPARg:RXRa 270nM:90nM, anti-RXR (NR concentration 270 nM, RXRa partner concentration 90 nM)
# How it was run: as §1
# [9] = tested on: PPARg:RXRa 30nM:10nM, anti-RXR (NR concentration 30 nM, RXRa partner concentration 10 nM)
# How it was run: as §1
# [10] = tested on: PPARg:RXRa 90nM:30nM, anti-RXR (NR concentration 90 nM, RXRa partner concentration 30 nM)
# How it was run: as §1
# [11] = tested on: PPARg:RXRa DBDmut IVT, anti-RXR (DBD mutation: RXRa K156A/R161A, NR concentration 270 nM, RXRa partner concentration 90 nM)
# How it was run: as §1
# [12] = tested on: PPARg:RXRa IVT, anti-PPARg (NR concentration 270 nM, RXRa partner concentration 90 nM)
# How it was run: as §1
# [13] = tested on: PPARg DBDmut:RXRa IVT, anti-PPARg (DBD mutation: PPARg1 K132A/R137A, NR concentration 270 nM, RXRa partner concentration 90 nM)
# How it was run: as §1
# [14] = tested on: PPARg DBDmut IVT, anti-PPARg (DBD mutation: PPARg1 K132A/R137A, NR concentration 270 nM)
# How it was run: as §1
# [15] = tested on: PPARg homodimer (NR concentration 180 nM)
# How it was run: as §1
# [16] = tested on: PXR:RXRa (NR concentration 270 nM, RXRa partner concentration 90 nM)
# How it was run: as §1
# [17] = tested on: PXR homodimer (NR concentration 270 nM)
# How it was run: as §1
# [18] = tested on: RARa:RXR (NR concentration 270 nM, RXRa partner concentration 90 nM)
# How it was run: as §1
# [19] = tested on: RARa homodimer (NR concentration 270 nM)
# How it was run: as §1
# [20] = tested on: RARb:RXRa (NR concentration 270 nM, RXRa partner concentration 90 nM)
# How it was run: as §1
Sequence,PBM binding z-score [1],PBM binding z-score [2],PBM binding z-score [3],PBM binding z-score [4],PBM binding z-score [5],PBM binding z-score [6],PBM binding z-score [7],PBM binding z-score [8],PBM binding z-score [9],PBM binding z-score [10],PBM binding z-score [11],PBM binding z-score [12],PBM binding z-score [13],PBM binding z-score [14],PBM binding z-score [15],PBM binding z-score [16],PBM binding z-score [17],PBM binding z-score [18],PBM binding z-score [19],PBM binding z-score [20]
CGTCCAAGGTCAAAGGTCAGTTAAGAGATGACGG,8.43,6.95,4.02,6.65,2.51,7.44,10.5,8.31,7.4,9.07,3.55,5.71,1.21,-0.205,3.01,6.49,1.86,8.28,1.38,6.2
CGTCCAAGGTCAAGGTCAGTGATAGAGACTCGAA,7.73,5.59,1.52,4.55,0.758,6.02,6.2,6.15,2.73,4.98,3.79,4.5,1.28,0.138,4.99,5.05,1.18,5.44,2.41,5.73
CGTCAAAGTTCAAGGTAACGTTACAGAAAGCAGC,6.48,5.5,3.04,3.64,1.12,4.78,4.55,5.04,2.28,4.37,1.03,2.42,0.621,1.08,3.53,4.49,3.12,3.46,2.12,5.26
CCTACTGGGCCAAAAAGCTCATTGATGCCGATAA,-0.506,-0.69,-0.717,-0.724,-1.22,-0.251,0.473,1.24,-0.429,0.564,3.38,2.11,-0.849,-0.936,-0.703,-0.847,-0.417,-1.01,-0.487,-0.356
AGAATGAGGTTATACGTAGATCTGGGAAGAAAGT,2.02,1.53,-0.23,1.2,-0.294,3.14,1.88,2,0.653,1.38,3.58,2.08,0.645,0.965,0.546,0.994,0.44,1.5,-0.128,1.23
CGTCCACGGTCAGCAGGTCAGTGAAAGCGACGTG,0.822,0.439,-0.291,-0.097,-0.966,1.08,0.155,0.415,-0.695,-0.328,0.719,0.748,-0.923,-1.32,0.382,0.0662,-0.459,0.943,-0.66,3.25
GGTGCTAGGTCAACTGATGGTCAGCTAAAGCTCG,4.46,3.2,0.481,2.17,0.109,3.84,3.55,3.81,0.998,2.53,4.51,4.91,-0.202,-0.913,3.45,1.84,0.142,3.25,0.466,4.43
CAAACTAGGTGAAGAGGTCAAAGTCCGCTTCCCG,4.89,4.87,4.29,4.34,0.798,5.95,8.28,7.03,5.27,7.36,7.18,7.52,2.35,2.46,2.49,5.31,1.58,5.42,0.811,4.19
CCTTACGGGACACTGACAGGTTATAGCATTTGGA,-0.0808,-0.0885,0.186,0.0675,-0.248,-0.0851,0.499,-0.397,0.123,-0.284,0.975,0.149,0.162,-0.682,-0.0979,-0.2,0.162,-0.0303,0.647,0.42
GCTCGGAGGACAAGGTCAGAGCTTTGTCCGTAGA,1.71,2.02,-0.543,1.29,-0.667,2.5,0.957,1.67,-0.521,0.794,-0.433,0.861,-1.56,-1.45,0.708,1.55,-0.264,2.24,-0.542,3.52
CAATCTAGGTCACCGGAAGGTCAAAGTCCGCATG,6.51,6.15,6.06,5.42,1.92,6.32,10,7.96,6.12,8.12,8.34,8.62,2.22,1.39,7.89,5.96,2.44,7.4,3.19,5.41
CCGAGTAGGTTATGGGGCATACAGGCAACGGTGA,0.216,0.557,-0.0431,0.599,-0.226,2.3,3.69,4.52,2.65,4.38,2.66,3.61,0.382,0.114,1.1,-0.123,-0.0326,-0.237,0.493,0.987
AATACAGGGTCAACGTAGGCCAGAGTACGCACAG,7.15,6.18,1.92,4.41,1.47,5.88,6.89,6.32,2.82,4.85,3.16,4.2,1.64,1.2,2.78,5.23,0.288,5.45,1.71,4.6
TGAATGGGGTTAAAGATCAGGGAACGTGGCGTCG,5.11,3.48,0.361,4.01,3.3,5.61,6.88,7.24,5.21,7.51,2.89,3.96,1.84,2.48,2.38,3.45,1.64,5,1.66,2.43
ATTCGGAGGACAAAGGTCAGAGCTACGCCAGTGA,4.05,4.26,1.79,3.52,0.763,4.9,7.69,6.94,7.1,7.23,0.417,3.74,0.302,-0.48,3.33,3.99,0.477,4.9,0.808,4.39
CGAACTAGATCATTGACAGGACAGTGAATAGTAA,-0.0761,-0.268,0.18,-0.274,-0.0892,0.0131,0.572,-0.333,0.0975,0.113,1.8,0.856,0.569,0.266,0.538,0.285,-0.0589,0.3,0.92,0.0179
ATACCAAAGTGATCGTGAGGTCGTTGATACTAAC,1.23,0.707,0.848,0.923,-0.182,0.935,0.235,0.258,0.0966,-0.173,-0.498,0.345,0.693,0.857,0.565,1.86,1.59,1.59,0.386,0.514
AGTCAATGTTCACTAGGTAACGTAAGATTCAGCT,-0.318,-0.205,-0.143,-0.121,-0.147,0.363,0.656,0.368,0.15,0.302,1.92,2.92,1.08,0.776,0.288,-0.0899,-0.202,-0.181,-0.0197,0.143
CCTACTGGGCCCAAAAGGTCATTGATGCCGATAA,4.23,4.84,3.68,4.62,0.521,4.61,1.78,3.47,0.593,2.69,0.117,1.66,-0.622,-1.17,2.86,4.97,1.92,5.31,1.46,3.93
GCTAGTTGGTCAGTTAAAGGTCACACACCGGTCG,3.58,4.58,5.75,3.98,0.905,4.23,3.18,5.17,3.67,4.95,1.33,2.95,0.429,0.266,5.59,4.98,1.44,6.18,2.99,4.13
TTACCAAGGTGAAGGTCGTTGTTCCCTCTGTAGA,1.41,1.32,0.195,1.41,-0.491,2.58,2.54,4.08,2.07,3.78,2.23,3.49,-0.665,-0.042,0.635,1.47,0.134,1.76,-0.318,2.4
CTTCCAAGGTCAATGCTAGGTCAGTGAAAGCATT,6.83,5.58,3.58,4.25,1.7,5.14,4.42,4.73,1.5,3.45,3.33,4.08,1,0.112,4.08,4.64,1.63,6.06,0.988,5.2
CGAACGACGGCATGAGTTGATAGCAAATGCCGAT,-0.791,-1.12,-0.686,-1.11,-1.32,-1.22,0.598,-0.893,-0.557,-0.878,-1.05,-1.08,-1.17,-0.517,-0.497,-0.722,-0.155,-0.909,-0.629,-1.05
CAAACTAGGTCACCGGAAGGTCAAATTCCGCATG,6.25,6.28,5.9,5.82,1.95,6.06,9.94,8.01,6.22,7.81,8.5,8.8,3.05,2.87,7.39,6.11,2.46,7.62,3.35,5.12
ACAGACAGGTGAGTGAAGGTGACTCAGCTGGACG,0.162,-0.00172,-0.654,-0.308,-0.35,0.592,0.8,0.28,-0.492,-0.01,0.718,1.24,0.42,-0.00311,-0.248,-0.0313,-0.405,0.49,0.0445,0.935
GCTGCTAGGTCCGGTTGGTCAGCTAACGGGTACG,-0.467,-0.521,-0.707,-1.05,-0.916,-0.619,-0.571,-0.342,-0.72,-0.851,-0.426,-0.34,-1.47,-1.49,-1.32,-0.574,-0.913,-0.552,-1.7,0.0828
CGAACAAGGTCAGAACAGGACAGTGAAGGATGAT,4.33,3.42,0.289,2.42,0.289,3.91,3.09,3.2,1.12,1.95,2.79,3.05,0.722,0.826,1.5,3.22,0.399,2.47,0.0836,4.31
TCTTGTAGATCAGCAGGTTCAGAAAGCTGGCCAA,-0.19,0.323,-0.435,0.265,-0.738,0.609,-0.665,1.1,2.02,1.52,1.4,0.189,-0.291,-0.791,-0.268,0.644,-0.241,0.455,-0.229,0.0377
TAGCCTAGGTCAAGGGCCAGTATACCACGCGAAC,4.16,3.02,0.0881,2.2,-0.716,3.87,4.52,4.61,1.8,3.59,1.71,3.19,-0.167,-0.743,1.63,1.28,-0.234,2.31,-0.242,3.96

# Source: the supplement of paper PMC6555819
